Measurements taken from ChEMBL document CHEMBL4513146, “CO-ADD screening of Karazin Kharkiv National University (Ukraine) compounds”.
Entries with a potency or affinity are not part of this list.

Columns and labels:
Staphylococcus aureus = settings: Concentration 32 ug.mL-1;; ASSAY_TEST Inhibition of Bacterial Growth; detection method Absorption (OD600); MEDIA CAMHB; plate type 384well; NBS; CORNING #3640; time 18 hr
Escherichia coli = settings: Concentration 32 ug.mL-1;; ASSAY_TEST Inhibition of Bacterial Growth; detection method Absorption (OD600); MEDIA CAMHB; plate type 384well; NBS; CORNING #3640; time 18 hr

| SMILES | Inhibition (Staphylococcus aureus) | Inhibition (Escherichia coli) |
| --- | --- | --- |
| O=C(Cn1nc2c3c4c(sc3ncn2c1=O)CCCC4)Nc1ccc2c(c1)OCO2 | -0.05% | -3.47% |
| Cc1nnc2ccc(S(=O)(=O)N(Cc3cccc(F)c3)c3ccc(F)cc3)cn12 | -0.57% | -11.39% |
| CCCCOc1ccc(-c2cc3c4nnc(SCC(=O)Nc5ccc(OC)cc5)n4ccn3n2)cc1 | -5.31% | -9.08% |
| Cc1cccc(N(CC(=O)OC(C)(C)C)S(=O)(=O)c2cccn3c(C)nnc23)c1 | 5.88% | -7.68% |
| COc1ccc(Cl)cc1NC(=O)CSc1nc2ccccc2n2c(C(C)C)nnc12 | -6.36% | -1.47% |
| COc1ccc(-n2ccn3c(=O)n(Cc4ccccc4Cl)nc3c2=O)cc1Cl | 3.32% | 3.28% |
| O=c1c2nnc(SCc3ccccc3Cl)n2ccn1-c1ccc(F)c(F)c1 | 11.5% | -3.79% |
| CCc1nnc2c(S(=O)(=O)N(Cc3cccc(C)c3)c3ccc(Cl)cc3)cccn12 | 8.39% | 0.27% |
| CCCCN(CC)c1ccc2nnc(CCc3nc(-c4ccc(OCc5ccccc5)cc4)no3)n2n1 | 4.18% | -2.08% |
| O=C(Cn1nc2c(Sc3cccc(F)c3)nccn2c1=O)Nc1ccc(F)c(Cl)c1 | -0.79% | -15.42% |
| Cc1ccc(-c2ccc3nnc(CCC(=O)NCc4cccc(Br)c4)n3n2)cc1 | 12.72% | -0.13% |
| CCCN(C)c1nccn2c(=O)n(CC(=O)Nc3cccc(C(C)=O)c3)nc12 | 10.12% | -7.5% |
